The whole screen tested about 350,000 compounds, of which about 31,000 (8.9%) were called active. About 15% were inconclusive and are not listed. This excerpt belongs to a sample that is enriched for actives. A number with no mark means an inactive call. Calls follow the shape of the dose curve; as a rule, active = well fitted inhibition curve with a large enough effect; inconclusive = small, poorly fitted or top-dose-only effect; inactive = no such curve, though single readings can be large or run the other way.
biological target: Histone-lysine N-methyltransferase EHMT2 (Homo sapiens) (UniProt Q96KQ7); assay: qHTS Assay for Inhibitors of Histone Lysine Methyltransferase G9a; conditions: G9a H3K9 monomethylation, AlphaScreen, 2 h; series mostly up to 59 µM; activity, negative = inhibition: at the top concentration; also: nearly all actives have a fitted effect of over 75% in size
Sequence (Q96KQ7 913-1193 limits assumed): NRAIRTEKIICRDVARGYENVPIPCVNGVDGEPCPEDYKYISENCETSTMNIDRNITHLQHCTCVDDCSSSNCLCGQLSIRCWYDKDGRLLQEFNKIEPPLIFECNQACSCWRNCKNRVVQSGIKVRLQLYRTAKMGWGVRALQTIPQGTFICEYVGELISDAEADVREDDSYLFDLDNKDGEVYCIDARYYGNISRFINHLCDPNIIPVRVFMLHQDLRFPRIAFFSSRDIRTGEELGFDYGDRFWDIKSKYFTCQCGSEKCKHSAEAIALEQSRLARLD
Procedure, shortened: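 Quantitative HTS format: methyltransferase activity on a biotin-tagged H3K9 peptide is measured by AlphaScreen, using a rabbit anti-monomethyl-H3K9 antibody with streptavidin donor and anti-IgG acceptor beads. Final levels are 20 nM enzyme, 500 nM peptide, 20 uM SAM; 2 h RT.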
% is scaled to controls: 0 for no effect and ±100 for the full control effect; potency is read from the fitted curve at half-maximal effect.

Row | SMILES | activity, negative = inhibition | Potency
1 | Cc1cn([C@H]2CC(F)[C@@H](CO)O2)c(=O)[nH]c1=O (stereo partly specified) | 8.73% [at 12.7 µM] | –
2 | CCCNC(=O)CSc1nc(Cc2ccccc2)nc2ccccc12 | 13.1% [at 102 µM] | –
3 | COc1ccc(C(=O)Nc2ccccc2C(=O)NCc2ccco2)cc1 | 20.2% [at 102 µM] | –
4 | COc1cccc(C2/C(=C(/O)c3ccncc3)C(=O)C(=O)N2CCCN(C)C)c1 (stereo unspecified) | -30.1% [at 102 µM] | –
5 | Cc1nc2nc(SCC(=O)NC3CCC(C)CC3)nn2c(C)c1Cc1ccccc1Cl (stereo unspecified) | -39.2% | –
6 | Cc1cc(C)c(NC(=O)CSc2nc3nccnc3c(=O)n2CCc2c[nH]c3ccccc23)c(C)c1 | 4.58% | –
7 | CC[C@H](C)C(=O)N[C@H]1CCCN1C(=O)/C=C/c1ccccc1 | 11.1% [at 2.33 µM] | –
8 | O=C(NCCc1ccc(Cl)cc1)c1ccc2nc(CCc3ccccc3)oc2c1 | -0.672% | –
9 | Cc1ccc(S(=O)(=O)N2CCN(C(=O)c3ccc(-n4cncn4)c([N+](=O)[O-])c3)CC2)cc1 | -0.498% [at 12.7 µM] | –
10 | Cc1ccccc1OCC(=O)Nc1c(C(=O)Nc2ccccc2F)oc2ccccc12 | 40.1% | –
11 | COc1ccc(N2CCN(C(=O)COC(=O)c3cccc(S(=O)(=O)Nc4ccccc4OC)c3)CC2)cc1 | – | 15.8 µM (active)
12 | O=C(NC1CC(=O)N(c2ccc(F)cc2)C1)c1cccs1 (stereo unspecified) | 1.13% | –
13 | O=C(O)c1cc([N+](=O)[O-])c(Nc2cccc3ccccc23)c([N+](=O)[O-])c1 | – | 44.7 µM (active)
14 | COc1ccc(CNC(=O)c2cc3c(=O)[nH]c4ccc(C)cc4c3s2)c(OC)c1 | 9.06% | –
15 | CC(C)(C)NC(=O)COc1ccc(CNc2ccc3[nH]c(=O)[nH]c3c2)cc1 | – | 31.6 µM (active)
16 | COCCNC(=S)N(Cc1cccnc1)Cc1ccc(OC)c(OC)c1 | 17.6% [at 102 µM] | –
17 | CSc1ccc(CCNC(=O)c2ccc3c(c2)nc2n3CCOC2)cc1 | -0.567% | –
18 | O=C(Cc1ccc(Cl)cc1)NCc1nc(-c2ccccc2)no1 | 2.46% [at 102 µM] | –
19 | COc1ccc(C)cc1NC(=O)CSc1nnc2ccc(-c3ccccn3)nn12 | 2.04% [at 0.501 µM] | –
20 | Nn1c(SCC(=O)NC(=O)NC2CCCC2)nnc1-c1ccccc1F | 17.4% [at 102 µM] | –
21 | COc1ccc(N(Cc2ccccc2)S(=O)(=O)c2cccc(C(=O)O)c2)cc1 | -2.97% | –
22 | CCOC(=O)c1ccccc1N1C(=O)C2Sc3[nH]c(=O)sc3C(/C=C/c3ccccc3)C2C1=O (stereo unspecified) | – | 3.16 µM (active)
23 | CSc1ncc(C(=O)NCc2ccccc2Cl)c(C(F)(F)F)n1 | -9.4% | –
24 | FC(F)(F)c1cccc(Nc2ncnc3ccccc23)c1 | 8.16% [at 12.7 µM] | –
25 | COc1ccc2c(c1)Cc1sc(NC(=O)c3ccccc3Br)nc1-2 | – | 25.1 µM (active)
26 | CCOc1ccc(NC(=O)Nc2cc(C)ccc2OC)cc1 | 28.6% | –

— PubChem BioAssay AID504332 (National Center for Advancing Translational Sciences (NCATS), 2011)
